Screening results as filed in PubChem.
SNCA viab count: reduces viability of HEK-293 SNCA reporter cells | Potency, µM (titrated, usually from 57.1 µM), hits mostly cytotoxic | AID 1671193 | HEK-293-SNCA-luc viability, GF-AFC fluorescence, 24 h | 150,000 tested, 0.12% active; also: nearly all actives have a fitted effect of over 30% in size
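Cytotoxicity counterscreen: after 24 h compound treatment of genome-edited SNCA-luciferase HEK-293 cells, live-cell protease substrate GF-AFC read by fluorescence after 30 min; activity scaled between DMSO (0%) and medium-only (-100%), curves Hill-fitted.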
SNCA expr inh: reduces expression of the alpha-synuclein gene; HEK-293 SNCA-luciferase knock-in, luminescence, 24 h; Potency, µM (doses to about 57.2 µM), most hits filed as inhibitors; 140,000 tested, 0.17% active; also: nearly all actives have a fitted effect of over 45% in size
KDM5B inhibitor: blocks human KDM5B histone demethylase activity | Q9UGL1 | KDM5B demethylase, FDH-coupled NADH fluorescence (FDH is formaldehyde dehydrogenase) | Potency, µM (series often up to 57.7 µM), hits mostly inhibitors | 220,000 tested, 2.6% active | AID 1347165; also: nearly all actives have a fitted effect of over 70% in size
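Measured: NADH fluorescence change, 30 min, RT. System: KDM5BΔAP 200 nM final, H3K4me3 peptide, α-KG, Fe(II), ascorbate, NAD⁺ plus FDH, pH 7.5 HEPES. Compounds: titrated, 10 min pre-incubation with enzyme.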
IP6K1 inh: inhibitors of human IP6K1; Q92551; IP6K1 kinase, ADP-Glo luminescence, 2 h; stronger effect = lower value; activity change, % (series mostly up to about 58 µM); 140,000 tested, 0.81% active; AID 1645851; in the data active = activity change below about -25%
Target sequence (Q92551 whole entry, looked up): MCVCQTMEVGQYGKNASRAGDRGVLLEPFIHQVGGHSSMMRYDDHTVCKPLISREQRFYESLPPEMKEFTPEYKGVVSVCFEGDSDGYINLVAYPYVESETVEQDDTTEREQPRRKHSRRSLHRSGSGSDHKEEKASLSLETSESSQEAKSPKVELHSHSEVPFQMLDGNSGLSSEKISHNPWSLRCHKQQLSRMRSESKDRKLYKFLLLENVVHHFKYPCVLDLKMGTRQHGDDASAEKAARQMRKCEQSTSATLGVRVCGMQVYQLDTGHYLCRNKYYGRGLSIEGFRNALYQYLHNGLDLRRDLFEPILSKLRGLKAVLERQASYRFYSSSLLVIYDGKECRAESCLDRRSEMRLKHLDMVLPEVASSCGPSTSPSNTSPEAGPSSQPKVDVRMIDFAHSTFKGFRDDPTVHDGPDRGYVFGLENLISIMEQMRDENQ
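ADP-Glo luminescence measures ADP made by human IP6K1 during a 2 h RT reaction with ATP/IP6 (mix at 1.3 mM/130 uM); top library doses 57.5 and 19.1 uM final.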
A number is an active result; [ ] = another dose, or the depositor's remark. Compounds with a hit are over-represented: about 2.9% of the library has one in this group of screens. Unless noted, calls follow the shape of the dose curve; as a rule, active = well fitted curve in the direction sought with a large enough effect; inconclusive = small, poorly fitted or top-dose-only effect, or another doubt; inactive = no such curve, though single readings can be large; an effect the other way counts as inactive or inconclusive.

COCCNc1ncc(-c2ccc(SC)cc2)c2c1OCC2 was read as SNCA viab count inactive, SNCA expr inh inactive, KDM5B inhibitor 5µM and IP6K1 inh inactive.
For O=C(COc1ccccc1)N[C@H]1CO[C@H]2[C@@H]1OC[C@@H]2Nc1nccc(-c2cccs2)n1 the results were SNCA viab count inactive, SNCA expr inh inactive, KDM5B inhibitor 28.2µM and IP6K1 inh inactive.
Screening O=C(Nc1cccc(F)c1)Nc1ccnn1C1CCN(C(=O)CCN2CCCO2)CC1 returned KDM5B inhibitor inactive.
Fc1cc(F)cc(Cc2nc3nccc(-c4ccccc4)n3n2)c1 was read as SNCA viab count inactive, SNCA expr inh inactive, KDM5B inhibitor 28µM and IP6K1 inh inactive.
Screening COc1cccc(-c2nc3cnccn3c2NCCC(=O)NC2CCCCCC2)c1 returned SNCA viab count inconclusive, SNCA expr inh inactive, KDM5B inhibitor 28µM and IP6K1 inh inactive.
Screening CS(=O)(=O)N1CCCN(C(=O)c2ccccc2C2CCNC2)CC1 (centres undefined) returned SNCA viab count inactive, SNCA expr inh inactive, KDM5B inhibitor inactive and IP6K1 inh inactive.
C[C@@H](Nc1ccc(-c2nc(CCCc3ccccc3)no2)cn1)C(N)=O was read as SNCA viab count inactive, SNCA expr inh inactive, KDM5B inhibitor inconclusive and IP6K1 inh inactive.
`CN(C)CCNC(=O)c1nc2nc(-c3ccccc3)c(-c3cccc(Cl)c3)cc2n1C` gave SNCA viab count inconclusive, SNCA expr inh inconclusive, KDM5B inhibitor inactive and IP6K1 inh inactive.
`O=C(CCc1nnn2c1CN(C(=O)c1cccc3[nH]ccc13)CC2)N1CCCC1` gave SNCA viab count inactive, SNCA expr inh inactive, KDM5B inhibitor 28.2µM and IP6K1 inh inactive.
`COc1ccc(-c2nc(C3CC3)nc3c2CCN(Cc2ccsc2)CC3)cc1` gave SNCA viab count inconclusive, SNCA expr inh inconclusive, KDM5B inhibitor 79.4µM and IP6K1 inh inactive.
`COc1cc(-c2onc(C)c2C(=O)NCCCSC)cc(OC)c1OC` gave SNCA viab count inactive, SNCA expr inh inactive, KDM5B inhibitor 31.6µM and IP6K1 inh inactive.
For CSc1nnc(NC(=O)c2cc(=O)c3cccc(C)c3o2)s1 the results were KDM5B inhibitor inactive.
Screening Cc1ccc(-c2ccc3nnc(CNC(=O)c4ccc(F)c(F)c4)n3n2)cc1C returned SNCA viab count inactive, SNCA expr inh inconclusive, KDM5B inhibitor 31.6µM and IP6K1 inh inactive.
For COC(=O)[C@H](C)NC(=O)Nc1cccc(Br)c1 the results were KDM5B inhibitor inactive.
For C#CCNC(=O)c1cc(-c2ccc(OC)cc2)nc2c1cnn2C the results were IP6K1 inh inactive.
Screening Cc1nn(CC(=O)NCCCN2CCCCC2)c(=O)c2nc(-c3ccccc3)sc12 returned SNCA viab count inactive, SNCA expr inh inactive, KDM5B inhibitor 32µM and IP6K1 inh inactive.
For Cc1ccc(S(=O)(=O)c2nc(-c3ccccc3)oc2N2CCCCCC2)cc1 the results were SNCA viab count inactive, SNCA expr inh inactive, KDM5B inhibitor inactive and IP6K1 inh inactive.
Screening Cc1ccc(-c2cc3ncc4c(n3n2)-c2cc(C)ccc2OC4)cc1 returned SNCA viab count inactive, SNCA expr inh inactive, KDM5B inhibitor inconclusive and IP6K1 inh inactive.
`O=C(Cc1cccnc1)N1CCCC(c2ccccc2)(c2ccccc2)C1` gave SNCA viab count inactive, SNCA expr inh inactive, KDM5B inhibitor inactive and IP6K1 inh inactive.
Cc1ccc(-c2nc(C(=O)N3CCN(c4ccccc4C)CC3)no2)cc1 was read as SNCA viab count inactive, SNCA expr inh inactive, KDM5B inhibitor inconclusive and IP6K1 inh inactive.
COc1cc(N2CCC(N(C)C)CC2)ccc1Nc1ncc(Cl)c(Nc2ccccc2P(C)(C)=O)n1 was read as SNCA viab count inconclusive, SNCA expr inh 8.5µM and IP6K1 inh inactive.
`CCn1c(CN(c2ccccc2)S(C)(=O)=O)nnc1SCC(=O)c1cc(C)n(CC)c1C` gave KDM5B inhibitor inactive.
Screening O=C(O)c1ccc(COc2ccccc2Cl)o1 returned KDM5B inhibitor inactive.
O=C(CN1C(=O)COc2ccc(S(=O)(=O)N3CCCCCC3)cc21)Nc1cccc(Cl)c1 was read as SNCA viab count inconclusive, SNCA expr inh 10µM, KDM5B inhibitor inactive and IP6K1 inh inactive.
Screening COc1ccc(-c2cnc3[nH]cc(CC(=O)NCc4cnccn4)c3c2)cc1 returned SNCA viab count inactive, SNCA expr inh inactive, KDM5B inhibitor inactive and IP6K1 inh inactive.
Cc1ccccc1C(=O)N1CCc2nc(C3CC3)nc(-c3ccc(Cl)cc3)c2C1 was read as SNCA viab count inactive, SNCA expr inh inactive and IP6K1 inh inactive.
`Cc1cn2nc(C(=O)Nc3ccc(F)cc3)cc2c(N(C)Cc2ccccc2)n1` gave SNCA viab count inactive, SNCA expr inh inactive, KDM5B inhibitor 25µM and IP6K1 inh inactive.
For COC(=O)c1cccc(Nc2c(-c3ccc(O)cc3)nc3nc[nH]n23)c1 the results were SNCA viab count inactive, SNCA expr inh inactive, KDM5B inhibitor inconclusive and IP6K1 inh inactive.
`CCn1cc(-c2cc3c(cn2)CN(Cc2ccncc2)CCN3)cn1` gave SNCA viab count inactive, SNCA expr inh inactive, KDM5B inhibitor 32µM and IP6K1 inh inactive.
`CC(C)CCNC(=O)c1ccc2c(c1)NC(=O)C(CS(=O)(=O)Cc1ccc(F)cc1)N2` (centres undefined) gave SNCA viab count inactive, SNCA expr inh inactive, KDM5B inhibitor inconclusive and IP6K1 inh inactive.
COc1ccccc1CNC(=O)c1sc(NC2CC2)nc1C was read as KDM5B inhibitor inactive.
For O=C(O)CCC(CC(=O)O)C(=O)O (centres undefined) the results were KDM5B inhibitor inactive.
O=C(NCc1ccc2c(c1)OCO2)c1ccc(-c2ccc(N3CCSCC3)nc2)cc1 was read as SNCA viab count inactive, SNCA expr inh inactive, KDM5B inhibitor 28µM and IP6K1 inh inactive.
Cn1cccc1CN1CCCCCNC(=O)[C@@H]2CCC[C@@H]21 was read as SNCA viab count inactive, SNCA expr inh inactive, KDM5B inhibitor inactive and IP6K1 inh inactive.
Screening Cc1ccc(OCCSc2nc3ccccc3n2CC(=O)N2CCCCC2)c(C)c1 returned SNCA viab count 14.1µM, SNCA expr inh inactive, KDM5B inhibitor inconclusive and IP6K1 inh inactive.
